Source: PubChem (Broad Institute)
Most compounds without a hit are left out; they make up all but 3.7% or so of the library.
rRNA inh HTS = selective bacterial rRNA inhibition in E. coli. GFP signal change (wild-type ribosome), % (no concentration beside the values). AID 720706. actives 1.6% (n = 350,000). E. coli WT GFP vs humanized-ribosome RFP mutants, fluorescence, 24 h; active compounds read low; DMSO median 0, no signal -100;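 active = significant combined selectivity score with lowered wild-type GFP, culture density cut under 30%, mutant RFP and density less affected; inactive = any of these conditions unmet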
MITF act = increases MITF-driven TRPM1 promoter luciferase signal | SK-MEL-5 TRPM1-promoter luciferase, 24 h; % of positive control, neutral wells = 0 | activation, % at 12.5 µM | actives 0.75% (n = 300,000) | AID 588334;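 active = mean activation of at least 80% with every replicate also reaching 80%; inconclusive = mean reaches 80% but some replicate falls short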;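 note: 0% = neutral control wells and 100% = parthenolide positive control wells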
Wnt act = activators of Wnt/beta-catenin signaling; Wnt/beta-catenin reporter cell assay, activator, plate reader; AID 743398; activation, % at 9.35 µM; actives 1.2% (n = 300,000); in the data active = activation above about 30%, passing the limit was not always enough; inconclusive = no clear call, values can overlap the other calls;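 note: 0% = neutral control wells and 100% = positive control wells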
esBAF inh = blocks esBAF chromatin remodeling in mouse ES cells; Bmi1-luciferase knock-in reporter, 24 h; 100% = twice the neutral-well signal; AID 602393; reporter increase, % at 12.5 µM; actives 2% (n = 350,000); in the data active = activation above about 40%; inconclusive = no clear call, values can overlap the other calls;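 note: 0% = median of the plate's neutral control wells and 100% = double that signal; a rise in the Bmi1 reporter signal indicates esBAF inhibition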
MLL AF4-AF9 inh = inhibitors of human MLL-AF4/AF9 interaction; P42568; AlphaScreen, biotin-AF4 peptide binding to FLAG-AF9; inhibition, % at 10 µM; actives 0.47% (n = 350,000);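 active = every replicate reaching a set inhibition limit, whatever the replicate mean, cut at about 25% in these data; inconclusive = mean inhibition reaches that limit but some replicates miss it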;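 note: 0% = plate neutral control median and 100% = total signal loss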
Target sequence (P42568 whole entry, looked up): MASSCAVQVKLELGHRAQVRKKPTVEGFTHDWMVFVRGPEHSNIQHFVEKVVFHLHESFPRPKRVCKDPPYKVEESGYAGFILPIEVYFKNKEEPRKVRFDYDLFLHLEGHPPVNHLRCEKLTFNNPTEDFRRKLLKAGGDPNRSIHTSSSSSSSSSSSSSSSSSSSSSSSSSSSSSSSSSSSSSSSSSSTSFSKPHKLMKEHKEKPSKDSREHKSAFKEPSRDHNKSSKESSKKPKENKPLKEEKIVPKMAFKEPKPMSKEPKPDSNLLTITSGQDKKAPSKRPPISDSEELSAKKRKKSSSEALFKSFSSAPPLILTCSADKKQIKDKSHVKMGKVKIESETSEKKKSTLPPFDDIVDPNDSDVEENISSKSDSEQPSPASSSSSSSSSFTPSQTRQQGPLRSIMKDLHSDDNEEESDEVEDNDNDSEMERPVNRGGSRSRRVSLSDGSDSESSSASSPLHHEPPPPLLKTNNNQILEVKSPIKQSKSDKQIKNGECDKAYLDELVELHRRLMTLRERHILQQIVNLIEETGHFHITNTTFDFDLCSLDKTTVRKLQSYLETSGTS
* hit, by the source's call.

Screening C[C@@H]1CN([C@H](C)CO)C(=O)c2cc(Br)cnc2O[C@H]1CN(C)Cc1ccc2c(c1)OCO2 returned rRNA inh HTS 2, esBAF inh -1 and MLL AF4-AF9 inh 0.
FC(F)(F)c1cc(Cl)c2nnc(-c3cccnc3)n2c1 was read as rRNA inh HTS 26, MITF act 4, Wnt act 0 and MLL AF4-AF9 inh 0.
Screening FC(F)(F)c1cnc(N2CCCN(C(=S)Nc3ccccc3)CC2)c(Cl)c1 returned rRNA inh HTS -41*, MITF act -27, Wnt act -5, esBAF inh 18 and MLL AF4-AF9 inh -5.
Screening CC1CCCN(C(=O)c2sc3cc([N+](=O)[O-])ccc3c2Cl)C1 (stereo not drawn) returned MITF act 36 and esBAF inh 46*.
`O=C1NC(CCc2ccccc2)C(=O)N1CCOc1ccccc1` (stereo not drawn) gave rRNA inh HTS -27*, MITF act -6, Wnt act -1 and MLL AF4-AF9 inh 0.
`NC(=O)C1CCN(c2nc(-c3ccc(F)cc3)cs2)CC1` gave rRNA inh HTS -13, MITF act 7, Wnt act 2, esBAF inh -2 and MLL AF4-AF9 inh -2.
Screening CCC(=O)Nc1cc(C(=O)OCC(=O)c2ccc(Cl)cc2Cl)ccc1C returned MITF act 0 and esBAF inh 3.
For CC(NC(=O)c1ccccc1)C(=O)NC1CCCc2ccccc21 (stereo not drawn) the results were rRNA inh HTS 6, MITF act -6, esBAF inh -7 and MLL AF4-AF9 inh 0.
O=C(Nc1cccc2ccccc12)c1ccc2sc([C@@H]3O[C@H](CO)[C@@H](O)[C@H]3O)nc2c1 was read as rRNA inh HTS 3, Wnt act 0, esBAF inh 42* and MLL AF4-AF9 inh -1.
For CC1(C(=O)NS(=O)(=O)c2ccc3c(c2)CCO3)CCN1C(=O)c1ccccc1CCc1ccccc1 (stereo not drawn) the results were rRNA inh HTS -20*, Wnt act -7, esBAF inh 4 and MLL AF4-AF9 inh 6.
For O=C(c1ccc(-c2cccc(Cl)c2Cl)o1)N1CCOCC1 the results were rRNA inh HTS -27, MITF act 86*, Wnt act 34*, esBAF inh 39 and MLL AF4-AF9 inh 2.
Screening O=C(NCCCN1CCOCC1)c1cccc(NS(=O)(=O)c2ccc(Br)cc2)c1 returned rRNA inh HTS 8, MITF act 6, Wnt act -1, esBAF inh 8 and MLL AF4-AF9 inh 0.
For c1ccc(-c2nccc(-c3ccc4c(c3)OCO4)n2)cc1 the results were rRNA inh HTS -2, MITF act 17, Wnt act 9, esBAF inh 51* and MLL AF4-AF9 inh -5.
Screening CCOC(=O)c1ccc(OS(=O)(=O)c2ccccc2)c(OC)c1 returned MITF act inconclusive and Wnt act 54*.
CCC1=NN(C(=O)C(=O)Nc2ccc(OC)cc2)C(O)(C(F)(F)F)C1 (stereo not drawn) was read as rRNA inh HTS -23*, MITF act 8, Wnt act -1, esBAF inh -4 and MLL AF4-AF9 inh 5.
`COc1ccc2nc3oc(C(=O)N4CC(C)CC(C)C4)cc3cc2c1` (stereo not drawn) gave MITF act 38 and esBAF inh 24.
`NC(=O)c1ccc(N=Cc2c(O)ccc3ccccc23)cc1` gave rRNA inh HTS 6, Wnt act 3 and MLL AF4-AF9 inh 1.
For Cc1ccc(C)c(NC(=O)c2cc(-c3cc(C)ccc3O)n[nH]2)c1 the results were rRNA inh HTS -31, MITF act 117*, Wnt act 26, esBAF inh 50* and MLL AF4-AF9 inh -3.
Screening O=C(Nc1ccc2c(c1)OCCO2)c1cccc(Cl)c1Cl returned rRNA inh HTS -18, Wnt act 15, esBAF inh 88* and MLL AF4-AF9 inh -3.
`COc1ccc(C(=O)Nc2cc(-c3ccc(C)cc3)no2)cc1` gave rRNA inh HTS 6, MITF act 23, Wnt act 2, esBAF inh 8 and MLL AF4-AF9 inh -10.
COc1ccc(C(OC(=O)c2ccco2)C(=O)NC2CCCC2)cc1 (stereo not drawn) was read as rRNA inh HTS 20, MITF act -4, Wnt act 1, esBAF inh 6 and MLL AF4-AF9 inh -6.
`CC(C)Oc1ccccc1C1Nc2ccccc2C(=O)N1c1ccc2c(c1)OCCO2` (stereo not drawn) gave MITF act 25 and esBAF inh -28.
For CC1(C)Cc2c(ccc3ccccc23)C2=C(C(=O)N3CCCC3)C(=O)C(=O)N21 the results were rRNA inh HTS -26*, MITF act -18, Wnt act 0 and MLL AF4-AF9 inh -8.
COc1ccc(CN(C)C[C@H]2OCCCC[C@@H](C)Oc3ccc(NC(=O)Nc4ccc5c(c4)OCO5)cc3C(=O)N([C@@H](C)CO)C[C@@H]2C)cc1 was read as rRNA inh HTS -2, esBAF inh -7 and MLL AF4-AF9 inh 28*.
O=C(CN1CCCCCC1)Nc1ccc(Br)cn1 was read as rRNA inh HTS -5, Wnt act 0, esBAF inh -7 and MLL AF4-AF9 inh 0.
Cc1ccc(NC(=O)CSc2nccn2Cc2ccco2)cc1 was read as rRNA inh HTS 6, MITF act 54, Wnt act 21, esBAF inh 56* and MLL AF4-AF9 inh 5.
For CCOC(=O)c1oc2c(c1C)/C(=N/O)CCC2 the results were rRNA inh HTS 1, MITF act 70, Wnt act 57* and esBAF inh 39.
Screening CC1(C)CC2CC(C)(CN2/C=C2/CCCCC2=O)C1 (stereo not drawn) returned rRNA inh HTS 10, MITF act -1, Wnt act 0 and MLL AF4-AF9 inh 32*.
`CN(C)CC(=O)N[C@H]1CC[C@H](CC(=O)O)O[C@H]1CO` gave rRNA inh HTS 1 and MLL AF4-AF9 inh -1.
CCSc1nnc(-c2c[nH]c3ccccc23)o1 was read as MITF act 45 and esBAF inh 49*.
Screening O=C(O)C1CCN(C(=O)COc2ccc3c(c2)oc(=O)c2ccccc23)CC1 returned rRNA inh HTS 1, MITF act 8, Wnt act -2, esBAF inh 1 and MLL AF4-AF9 inh -2.
For CNC[C@H]1Oc2ccc(NS(=O)(=O)c3cn(C)cn3)cc2CC(=O)N([C@H](C)CO)C[C@@H]1C the results were rRNA inh HTS 1, esBAF inh -4 and MLL AF4-AF9 inh -4.
`OC[C@@H]1[C@H](c2ccc(-c3ccccc3)cc2)[C@H]2CN(Cc3ccccn3)CCCCN12` gave rRNA inh HTS -2 and MLL AF4-AF9 inh 1.
`COC(=O)NNC(=O)c1ccc(Cl)cc1Cl` gave MITF act -6, Wnt act -3 and MLL AF4-AF9 inh -7.
